Here are results for seven molecules from paper PMC5540273 (PLoS ONE, 2017).

Structures are written as SMILES.

Some test systems named below: CSNK1G1; CSNK1G2; CSNK1G3; CSNK2A1; CSNK2A2; DAPK1; DAPK2; DAPK3; DDR1; DDR2; DMPK; DYRK1A.
Common to all, as to details: concentration: 1 μM,replicates: in singlicate; n = 1
The next assay relates to T1, CTK.
T1 construct: gene MATK

A further assay deals with T2, DCAMKL1.
T2 construct: gene DCLK1

The subject of a further assay is T3, DCAMKL2.
T3 construct: gene DCLK2

The next assay deals with T4, DCAMKL3.
T4 construct: gene DCLK3

For the next assay, the system named is T5, DLK.
T5 construct: gene MAP3K12

For the next assay, the system named is T6, DMPK2.
T6 construct: gene CDC42BPG

In another assay the test system is T7, DRAK1.
T7 construct: gene STK17A

The test system of another assay is T8, DRAK2.
T8 construct: gene STK17B
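Note: KINOMEscan kinase panel screen.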

With `C=CC(=O)Nc1cc2c(Nc3ccc(F)c(Cl)c3)ncnc2cc1OCCCN1CCOCC1` [GW781483], the “%Inh” value in the assay with CSNK1G1 amounted to 0%; with CSNK1G2, 1%; in the assay on CSNK1G3, 99.8%; in the assay with CSNK2A1, 27%; with CSNK2A2 it was 16%; in the assay on CTK it was 4%. The “%Inh” value with DAPK1 turned out to be 0%; in the assay on DAPK2, 0%; in the assay with DAPK3, 0%; in the assay on DCAMKL1, 15%; in the assay with DCAMKL2 it was 1%; in the assay on DCAMKL3, 10%. Further, the “%Inh” value with DDR1 was found to be 71%; in the assay on DDR2, 44%; in the assay with DLK, 0%; in the assay on DMPK2, 6%; in the assay on DMPK, 20%; with DRAK1, 2%. The “%Inh” value in the assay on DRAK2 was found to be 5%; with DYRK1A, 11%.

Turning to `C[C@@H](Oc1cc(-c2cnn(C3CCNCC3)c2)cnc1N)c1c(Cl)ccc(F)c1Cl`, the “%Inh” value with CSNK1G1 was 8%; in the assay with CSNK1G2, 0%; with CSNK1G3, 0%; in the assay on CSNK2A1 it was 18%; in the assay on CSNK2A2 it was 0%; with CTK it was 13%. In addition, the “%Inh” value turned out to be 10% in the assay with DAPK1; 1% in the assay with DAPK2; 15% with DAPK3; 88% with DCAMKL1; 79% in the assay on DCAMKL2; 22% in the assay on DCAMKL3. Further, the “%Inh” value came out at 59% with DDR1; 44% with DDR2; 94.6% in the assay on DLK; 0% with DMPK2; 22% in the assay with DMPK; 0% with DRAK1. Moreover, the “%Inh” value in the assay with DRAK2 stood at 0%; in the assay with DYRK1A, 12%.

For the molecule `CNC(=O)c1ccccc1Sc1ccc2c(/C=C/c3ccccn3)n[nH]c2c1`, the “%Inh” value worked out at 0% with CSNK1G1; 18% with CSNK1G2; 0% in the assay with CSNK1G3; 0% in the assay on CSNK2A1; 0% in the assay with CSNK2A2; 8% in the assay with CTK. Also, the “%Inh” value in the assay with DAPK1 is 0%; with DAPK2, 0%; in the assay with DAPK3, 0%; in the assay on DCAMKL1, 31%; in the assay on DCAMKL2, 14%; with DCAMKL3, 76%. In addition, the “%Inh” value was 18% in the assay with DDR1; 14% in the assay with DDR2; 41% with DLK; 6% with DMPK2; 0% with DMPK; 76% in the assay with DRAK1. The “%Inh” value in the assay on DRAK2 and with DYRK1A was 0% in each case.

In the case of `C[C@@H]1CCN(C(=O)CC#N)C[C@@H]1N(C)c1ncnc2[nH]ccc12`, the “%Inh” value with CSNK1G1 was 15%; in the assay with CSNK1G2, 0%; in the assay on CSNK1G3, 0%; in the assay on CSNK2A1 it was 0%; in the assay on CSNK2A2 it was 0%; with CTK, 0%. Also, the “%Inh” value in the assay on DAPK1 worked out at 10%; in the assay with DAPK2, 0%; with DAPK3, 4%; in the assay with DCAMKL1 it was 0%; with DCAMKL2 it was 14%; with DCAMKL3, 99.1%. The “%Inh” value with DDR1 is given as 0%; in the assay on DDR2, 0%; in the assay with DLK, 0%; in the assay with DMPK2, 0%; in the assay on DMPK it was 24%; with DRAK1 it was 11%. The “%Inh” value is 5% in the assay on DRAK2 and 0% in the assay on DYRK1A.

On to `CC(C)Nc1cc(-c2ccc3c(N)n[nH]c3c2)nc(N)n1` [GSK2221681], for which the “%Inh” value worked out at 0% with CSNK1G1; 2% in the assay with CSNK1G2; 19% in the assay with CSNK1G3; 13% in the assay with CSNK2A1; 28% with CSNK2A2; 0% in the assay on CTK. Also, the “%Inh” value with DAPK1 came out at 30%; in the assay on DAPK2, 42%; in the assay on DAPK3 it was 51%; in the assay on DCAMKL1, 7%; in the assay with DCAMKL2, 20%; in the assay on DCAMKL3, 51%. The “%Inh” value in the assay on DDR1 came out at 0%; with DDR2 it was 0%; with DLK it was 28%; in the assay with DMPK2 it was 0%; in the assay on DMPK, 0%; in the assay on DRAK1, 99%. Moreover, the “%Inh” value came out at 0% in the assay with DRAK2 and 50% in the assay on DYRK1A.

Consider `C[C@H]1Oc2cc(cnc2N)-c2c(nn(C)c2C#N)CN(C)C(=O)c2ccc(F)cc21`, for which the “%Inh” value in the assay with CSNK1G1 was found to be 0%; in the assay on CSNK1G2 it was 27%; with CSNK1G3, 10%; with CSNK2A1, 0%; with CSNK2A2, 0%; in the assay with CTK, 0%. Moreover, the “%Inh” value with DAPK1 worked out at 0%; in the assay with DAPK2, 83%; in the assay with DAPK3, 16%; in the assay on DCAMKL1, 88%; in the assay on DCAMKL2 it was 91.8%; in the assay with DCAMKL3, 15%. Moreover, the “%Inh” value was 3% in the assay on DDR2; 2% in the assay on DLK; 0% in the assay on DMPK2; 0% with DMPK; 2% with DRAK1; 0% in the assay with DRAK2. In addition, in the assay on DYRK1A, the “%Inh” value is reported as 0%.

As for `NC(=O)c1cc(-c2ccccc2)cc2c(C3CCNCC3)c[nH]c12` [GSK301362], the “%Inh” value is 3% in the assay on CSNK1G1; 0% in the assay with CSNK1G2; 19% in the assay with CSNK1G3; 31% with CSNK2A1; 20% with CSNK2A2; 4% in the assay with CTK. In addition, the “%Inh” value in the assay with DAPK1 is reported as 23%; in the assay with DAPK2 it was 9%; in the assay with DAPK3, 40%; with DCAMKL1, 14%; in the assay on DCAMKL2, 2%; in the assay on DCAMKL3, 53%. Further, the “%Inh” value with DDR2 stood at 0%; in the assay with DLK, 23%; in the assay with DMPK2 it was 8%; with DMPK, 30%; in the assay with DRAK1, 0%; in the assay on DRAK2 it was 0%. Also, the “%Inh” value in the assay on DYRK1A is recorded as 28%.
